Experimental findings from ChEMBL document CHEMBL1961873, “Compounds: GSK PKIS; Assays: Nanosyn kinase panel” (2012) are described below.

Assay [1] deals with RAC-alpha serine/threonine-protein kinase (Homo sapiens) (UniProt P31749). The note with it: at 0.1 µM.
Assay [2] has the same target. The note with it: at 1 µM.
The target of assay [3] is RAC-beta serine/threonine-protein kinase (Homo sapiens) (UniProt P31751). The note with it: at 0.1 µM.
For assay [4] the target is unchanged. The note with it: at 1 µM.
Assay [5] deals with RAC-gamma serine/threonine-protein kinase (Homo sapiens) (UniProt Q9Y243). The note with it: at 0.1 µM.
Assay [6] shares this target. Particulars: at 1 µM.
For assay [7], the target named is G protein-coupled receptor kinase 6 (Homo sapiens) (UniProt P43250). Particulars: at 0.1 µM.
Assay [8] has the same target. Particulars: at 1 µM.
In assay [9] the target is T1, Rhodopsin kinase GRK7 (Homo sapiens) (UniProt Q8WTQ7).
T1 sequence (whole entry): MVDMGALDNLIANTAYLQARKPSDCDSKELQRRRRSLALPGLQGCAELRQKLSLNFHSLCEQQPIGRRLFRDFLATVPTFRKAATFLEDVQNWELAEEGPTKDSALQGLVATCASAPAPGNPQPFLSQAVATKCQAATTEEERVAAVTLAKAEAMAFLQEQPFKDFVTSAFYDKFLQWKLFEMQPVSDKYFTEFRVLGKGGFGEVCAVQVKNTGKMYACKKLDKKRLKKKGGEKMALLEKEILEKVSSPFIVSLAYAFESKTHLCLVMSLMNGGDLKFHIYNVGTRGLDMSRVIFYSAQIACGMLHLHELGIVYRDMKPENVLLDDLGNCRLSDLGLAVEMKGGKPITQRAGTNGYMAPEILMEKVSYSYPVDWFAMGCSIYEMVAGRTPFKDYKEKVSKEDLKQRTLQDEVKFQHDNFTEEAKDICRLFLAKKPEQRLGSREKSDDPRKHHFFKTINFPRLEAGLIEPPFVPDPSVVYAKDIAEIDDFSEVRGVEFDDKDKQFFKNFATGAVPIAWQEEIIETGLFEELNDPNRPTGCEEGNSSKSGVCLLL
Particulars: at 0.1 µM.

The target in assay [10] is T1, Rhodopsin kinase GRK7 (Homo sapiens). The note with it: at 1 µM.
For assay [11], the target named is Serine/threonine-protein kinase MRCK alpha (Homo sapiens) (UniProt Q5VT25). Particulars: at 0.1 µM.
Assay [12] shares this target. The note with it: at 1 µM.
Assay [13] concerns the target Serine/threonine-protein kinase MRCK beta (Homo sapiens) (UniProt Q9Y5S2). The note with it: at 0.1 µM.
Assay [14] shares this target. The note with it: at 1 µM.
The target in assay [15] is Ribosomal protein S6 kinase alpha-5 (Homo sapiens) (UniProt O75582). The note with it: at 0.1 µM.
The target is the same in assay [16]. Particulars: at 1 µM.
Assay [17] concerns the target Ribosomal protein S6 kinase alpha-4 (Homo sapiens) (UniProt O75676). The note with it: at 0.1 µM.
The target is the same in assay [18]. Particulars: at 1 µM.
The target in assay [19] is Ribosomal protein S6 kinase beta-1 (Homo sapiens) (UniProt P23443). The note with it: at 0.1 µM.
The target is the same in assay [20]. Particulars: at 1 µM.

Chain of Ribosomal protein S6 kinase beta-1 (Homo sapiens) (P23443 whole entry, looked up): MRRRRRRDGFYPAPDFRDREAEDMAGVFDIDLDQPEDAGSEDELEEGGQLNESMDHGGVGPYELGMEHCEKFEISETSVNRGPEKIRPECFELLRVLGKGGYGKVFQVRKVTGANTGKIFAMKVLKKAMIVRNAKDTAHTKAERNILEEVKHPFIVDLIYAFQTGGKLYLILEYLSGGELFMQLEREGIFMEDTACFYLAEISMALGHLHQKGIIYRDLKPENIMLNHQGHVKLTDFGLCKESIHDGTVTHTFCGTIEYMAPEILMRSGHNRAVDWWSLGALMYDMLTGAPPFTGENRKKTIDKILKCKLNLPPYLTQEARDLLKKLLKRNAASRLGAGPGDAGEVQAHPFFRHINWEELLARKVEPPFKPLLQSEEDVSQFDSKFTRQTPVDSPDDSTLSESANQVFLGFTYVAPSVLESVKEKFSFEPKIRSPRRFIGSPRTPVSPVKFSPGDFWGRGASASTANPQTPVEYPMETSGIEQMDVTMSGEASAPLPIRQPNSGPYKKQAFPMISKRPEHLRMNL
Chain of Serine/threonine-protein kinase MRCK beta (Homo sapiens) (Q9Y5S2 whole entry): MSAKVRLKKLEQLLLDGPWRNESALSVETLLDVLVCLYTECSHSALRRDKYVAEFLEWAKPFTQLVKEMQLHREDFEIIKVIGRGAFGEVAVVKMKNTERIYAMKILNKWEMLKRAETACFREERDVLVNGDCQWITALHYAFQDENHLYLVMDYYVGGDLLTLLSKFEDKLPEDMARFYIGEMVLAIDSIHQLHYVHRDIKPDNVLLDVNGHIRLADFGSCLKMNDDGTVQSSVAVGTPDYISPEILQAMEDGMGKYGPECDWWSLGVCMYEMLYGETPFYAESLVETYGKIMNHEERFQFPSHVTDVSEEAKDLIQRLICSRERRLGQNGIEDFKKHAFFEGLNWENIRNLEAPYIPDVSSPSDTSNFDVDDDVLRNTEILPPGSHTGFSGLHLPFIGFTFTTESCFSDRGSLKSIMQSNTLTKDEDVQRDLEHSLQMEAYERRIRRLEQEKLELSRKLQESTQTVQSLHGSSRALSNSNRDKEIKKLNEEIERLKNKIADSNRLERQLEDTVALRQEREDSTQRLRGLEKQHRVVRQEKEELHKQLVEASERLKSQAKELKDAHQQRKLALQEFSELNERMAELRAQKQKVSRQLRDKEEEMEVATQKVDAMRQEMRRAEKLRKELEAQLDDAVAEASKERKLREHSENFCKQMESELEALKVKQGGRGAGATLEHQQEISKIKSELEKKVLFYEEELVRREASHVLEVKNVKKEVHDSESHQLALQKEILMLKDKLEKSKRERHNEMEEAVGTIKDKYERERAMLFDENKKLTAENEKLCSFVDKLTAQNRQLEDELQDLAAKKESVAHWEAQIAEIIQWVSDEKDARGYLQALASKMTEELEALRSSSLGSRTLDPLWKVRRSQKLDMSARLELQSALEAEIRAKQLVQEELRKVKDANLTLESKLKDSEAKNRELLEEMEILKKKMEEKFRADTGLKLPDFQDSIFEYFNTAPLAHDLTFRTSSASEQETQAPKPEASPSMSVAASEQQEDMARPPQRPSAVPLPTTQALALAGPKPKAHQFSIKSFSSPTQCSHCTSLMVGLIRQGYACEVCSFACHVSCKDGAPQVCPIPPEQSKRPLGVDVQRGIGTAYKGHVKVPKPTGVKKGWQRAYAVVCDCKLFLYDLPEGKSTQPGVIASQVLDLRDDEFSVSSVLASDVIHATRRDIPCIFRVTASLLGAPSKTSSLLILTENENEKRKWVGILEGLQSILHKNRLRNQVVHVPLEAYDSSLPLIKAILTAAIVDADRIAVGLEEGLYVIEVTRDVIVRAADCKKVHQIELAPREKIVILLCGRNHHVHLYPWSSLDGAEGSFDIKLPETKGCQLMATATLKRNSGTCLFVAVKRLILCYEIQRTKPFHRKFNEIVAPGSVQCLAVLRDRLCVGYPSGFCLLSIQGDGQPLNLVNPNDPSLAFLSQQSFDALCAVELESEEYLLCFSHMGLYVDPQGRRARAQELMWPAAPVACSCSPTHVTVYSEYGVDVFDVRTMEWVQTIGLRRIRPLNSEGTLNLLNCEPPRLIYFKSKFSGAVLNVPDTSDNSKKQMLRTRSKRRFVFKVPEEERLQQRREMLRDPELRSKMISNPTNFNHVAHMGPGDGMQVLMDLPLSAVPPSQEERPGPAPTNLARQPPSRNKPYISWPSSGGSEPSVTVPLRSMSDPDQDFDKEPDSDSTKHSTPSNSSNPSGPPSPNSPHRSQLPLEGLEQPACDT
Chain of RAC-beta serine/threonine-protein kinase (Homo sapiens) (P31751 whole entry): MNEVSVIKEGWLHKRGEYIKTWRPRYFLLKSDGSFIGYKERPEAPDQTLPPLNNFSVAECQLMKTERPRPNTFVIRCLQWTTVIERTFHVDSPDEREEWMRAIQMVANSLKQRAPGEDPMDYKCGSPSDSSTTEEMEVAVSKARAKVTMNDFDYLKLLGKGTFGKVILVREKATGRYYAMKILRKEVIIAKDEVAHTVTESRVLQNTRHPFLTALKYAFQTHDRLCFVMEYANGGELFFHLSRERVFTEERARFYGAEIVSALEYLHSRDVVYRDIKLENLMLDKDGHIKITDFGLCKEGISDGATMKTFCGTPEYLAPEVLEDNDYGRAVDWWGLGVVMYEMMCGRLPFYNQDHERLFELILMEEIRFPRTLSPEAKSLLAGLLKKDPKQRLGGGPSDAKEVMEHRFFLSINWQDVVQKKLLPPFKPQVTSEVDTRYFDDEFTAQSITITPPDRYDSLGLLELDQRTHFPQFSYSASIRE
Chain of Ribosomal protein S6 kinase alpha-4 (Homo sapiens) (O75676 whole entry, looked up): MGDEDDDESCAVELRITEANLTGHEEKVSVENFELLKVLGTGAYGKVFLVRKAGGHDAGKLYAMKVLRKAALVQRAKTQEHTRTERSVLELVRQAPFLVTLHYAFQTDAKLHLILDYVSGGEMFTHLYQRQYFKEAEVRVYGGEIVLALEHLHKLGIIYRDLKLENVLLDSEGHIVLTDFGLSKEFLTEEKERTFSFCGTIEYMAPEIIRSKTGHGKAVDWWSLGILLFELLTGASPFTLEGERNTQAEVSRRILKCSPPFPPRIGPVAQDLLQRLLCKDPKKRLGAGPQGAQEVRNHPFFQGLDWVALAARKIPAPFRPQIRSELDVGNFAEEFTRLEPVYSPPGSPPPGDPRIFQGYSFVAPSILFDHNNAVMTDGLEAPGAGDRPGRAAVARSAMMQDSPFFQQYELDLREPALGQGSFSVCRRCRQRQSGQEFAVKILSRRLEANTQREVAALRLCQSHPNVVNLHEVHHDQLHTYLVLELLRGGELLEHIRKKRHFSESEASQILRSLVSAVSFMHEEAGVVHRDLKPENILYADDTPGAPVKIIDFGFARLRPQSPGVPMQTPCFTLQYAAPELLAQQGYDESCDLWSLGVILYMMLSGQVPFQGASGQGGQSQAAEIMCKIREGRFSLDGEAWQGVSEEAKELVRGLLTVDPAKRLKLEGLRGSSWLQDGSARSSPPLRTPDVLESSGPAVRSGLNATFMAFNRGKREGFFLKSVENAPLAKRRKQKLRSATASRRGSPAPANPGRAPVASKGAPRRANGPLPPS
Chain of RAC-gamma serine/threonine-protein kinase (Homo sapiens) (Q9Y243 whole entry): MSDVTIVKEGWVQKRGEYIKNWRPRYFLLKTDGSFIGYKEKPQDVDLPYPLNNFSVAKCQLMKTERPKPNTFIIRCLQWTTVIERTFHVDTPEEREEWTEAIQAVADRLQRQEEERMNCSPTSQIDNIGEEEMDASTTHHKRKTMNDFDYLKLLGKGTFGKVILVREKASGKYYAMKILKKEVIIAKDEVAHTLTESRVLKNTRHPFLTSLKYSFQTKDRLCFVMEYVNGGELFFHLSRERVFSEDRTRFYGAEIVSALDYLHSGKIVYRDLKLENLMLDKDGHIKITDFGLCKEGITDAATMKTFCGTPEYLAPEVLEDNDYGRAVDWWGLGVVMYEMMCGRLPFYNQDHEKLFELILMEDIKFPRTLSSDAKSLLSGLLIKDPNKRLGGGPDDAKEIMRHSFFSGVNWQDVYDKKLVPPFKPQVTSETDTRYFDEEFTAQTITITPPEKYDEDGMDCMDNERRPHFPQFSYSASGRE
Chain of RAC-alpha serine/threonine-protein kinase (Homo sapiens) (P31749 whole entry): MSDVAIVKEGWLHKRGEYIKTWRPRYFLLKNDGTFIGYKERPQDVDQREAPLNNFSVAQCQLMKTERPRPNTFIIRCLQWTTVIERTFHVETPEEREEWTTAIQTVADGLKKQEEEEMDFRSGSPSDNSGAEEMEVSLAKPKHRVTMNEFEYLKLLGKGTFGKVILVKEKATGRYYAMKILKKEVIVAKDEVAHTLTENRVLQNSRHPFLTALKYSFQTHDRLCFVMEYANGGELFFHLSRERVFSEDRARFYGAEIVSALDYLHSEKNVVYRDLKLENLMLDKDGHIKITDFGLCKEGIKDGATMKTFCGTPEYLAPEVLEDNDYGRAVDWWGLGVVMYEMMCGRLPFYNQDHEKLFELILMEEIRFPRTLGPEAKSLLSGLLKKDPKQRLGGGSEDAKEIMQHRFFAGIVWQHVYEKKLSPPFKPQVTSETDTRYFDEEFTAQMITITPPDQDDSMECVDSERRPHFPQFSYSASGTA
Chain of G protein-coupled receptor kinase 6 (Homo sapiens) (P43250 whole entry, looked up): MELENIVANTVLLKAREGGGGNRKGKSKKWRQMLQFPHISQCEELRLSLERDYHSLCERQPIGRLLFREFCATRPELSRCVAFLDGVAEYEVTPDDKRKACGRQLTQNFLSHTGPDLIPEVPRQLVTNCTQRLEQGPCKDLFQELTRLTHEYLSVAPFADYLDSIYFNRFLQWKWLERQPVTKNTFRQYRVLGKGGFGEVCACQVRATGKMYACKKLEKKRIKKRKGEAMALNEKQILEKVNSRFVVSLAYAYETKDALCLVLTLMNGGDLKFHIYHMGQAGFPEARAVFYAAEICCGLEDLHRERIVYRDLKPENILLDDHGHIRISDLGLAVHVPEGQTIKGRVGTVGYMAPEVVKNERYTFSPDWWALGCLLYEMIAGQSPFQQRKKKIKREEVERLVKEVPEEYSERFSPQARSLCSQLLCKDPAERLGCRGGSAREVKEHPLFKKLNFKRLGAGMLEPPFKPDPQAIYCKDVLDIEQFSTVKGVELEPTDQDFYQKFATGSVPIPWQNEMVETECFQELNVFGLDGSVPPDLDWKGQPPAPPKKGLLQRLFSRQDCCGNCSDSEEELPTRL

For `CCn1c(-c2nonc2N)nc2c(C#CC(C)(C)O)ncc(OCC3CCNCC3)c21`, the inhibition (usually the change of the read-out against control, counted positive when it falls) was 60.7% in [1]; 88.2% in [2]; 74.2% in [3]; 89.3% in [4]; 57.7% in assay [5]; 86% in assay [6]. In addition, the inhibition worked out at 4.53% in [7]; 11.1% in assay [8]; 5.08% in assay [9]; 23.3% in assay [10]; 3.52% in assay [11]; 33.2% in [12]. The inhibition in assay [13] is 2.36%; in assay [14], 21.1%; in assay [15] it was 2.98%; in [16] it was 16.2%; in assay [17], 4.39%; in assay [18] it was 19.2%. Moreover, the inhibition in [19] was found to be 3.1%; in assay [20], 15.4%.
In the case of `Nc1nonc1-c1nc2cnccc2n1C1CCCCC1`, the inhibition in assay [1] was 3.37%; in [2], 37.4%; in assay [3], 1.24%; in assay [4], 22.4%; in assay [5] it was 3.35%; in assay [6], 32.3%. For the same molecule, the inhibition was -0.4% in [7]; 2.07% in assay [8]; -7.5% in [9]; 2.63% in [10]; 18.6% in assay [11]; 65.9% in assay [12]. Besides, the inhibition in [13] worked out at 29.6%; in assay [14], 72%; in assay [15], 76.5%; in [16], 85.2%; in assay [17], 59.6%; in assay [18], 83%. In addition, the inhibition in assay [19] stood at 72.6%; in assay [20] it was 91.2%.
Consider `NS(=O)(=O)c1ccc(N/C=C2\C(=O)Nc3ccc4ncsc4c32)cc1`, for which the inhibition in assay [1] came out at 0.54%; in [2] it was 0.61%; in [3], 2.08%; in [4] it was 2.38%; in [5], 0.65%; in [6], 3.15%. The inhibition in assay [7] was 4.87%; in [8], 18.7%; in assay [9], 8.46%; in assay [10], 6.58%; in assay [11], -1.47%; in [12], 10.5%. In addition, the inhibition in [13] came to 0.46%; in [14], 5.66%; in [15] it was 5.1%; in [16] it was 12.2%; in [17], 15.3%; in [18] it was 50.9%. Besides, the inhibition was 1.92% in assay [19] and 13.5% in assay [20].
`NC(=O)c1sc(-n2cnc3cc(C(F)(F)F)ccc32)cc1OCc1ccccc1Br`: the inhibition was 0.26% in [1]; 0.43% in assay [2]; -0.81% in [3]; 0.47% in [4]; 0.03% in assay [5]; 3.71% in assay [7]. The inhibition in assay [8] is 1.08%; in assay [9] it was 5.6%; in assay [10], 5.78%; in assay [11], -1.08%; in assay [12] it was -4.81%; in assay [13] it was 0.07%. The inhibition in assay [14] was 0.13%; in assay [15] it was 0.28%; in assay [16], -0.19%; in assay [17] it was 2.32%; in assay [18], 1.32%; in assay [19], 1.25%. In assay [20], the inhibition was -0.49%.
For `Fc1ccc(-c2ncn(C3CCNCC3)c2-c2ccnc(Oc3ccccc3)n2)cc1`, the inhibition in assay [1] is -3.52%; in [2], -2.95%; in assay [3], -2.98%; in [5], -3.09%; in assay [6] it was 4.46%; in [7], -2.07%. The inhibition is 1.13% in [8]; 8.55% in assay [9]; -1.71% in assay [10]; -3.2% in [11]; -1.87% in [12]; -0.1% in assay [13]. For the same molecule, the inhibition in assay [14] is -0.81%; in assay [15] it was -1.31%; in [16], -2.46%; in assay [17], 1.09%; in assay [18], 0.21%; in assay [19], 1.34%. Moreover, the inhibition in assay [20] is 7.24%.
`CCn1c(-c2nonc2N)nc2c(C#CC(C)(C)O)ncc(OC[C@@H]3CCCN3)c21`: the inhibition is 68.2% in assay [1]; 91.1% in [2]; 79.7% in assay [3]; 67.5% in [5]; 90.4% in assay [6]; -2.91% in assay [7]. Further, the inhibition in assay [8] is 0.91%; in assay [9], 6.42%; in assay [10], 14%; in assay [11] it was -1.54%; in assay [12], 23.5%; in [13], 2.11%. In addition, the inhibition in assay [14] turned out to be 19.5%; in [15], 0.57%; in assay [16], 7.89%; in [17], 3.2%; in assay [18], 17.5%; in assay [19], 3.87%. In addition, the inhibition in assay [20] was determined as 25.4%.
Consider `COc1cc(C=NNc2ncnc3c2cnn3Cc2ccccc2)ccc1O`, for which the inhibition in assay [1] is -2.34%; in assay [2], -2.35%; in assay [3], -3.56%; in [4] it was -1.08%; in [5], -2.66%; in [6], -1.29%. Besides, the inhibition in assay [7] is -3.93%; in [8] it was -0.64%; in [10] it was -3.65%; in assay [11], 1.44%; in [12] it was -1.07%; in assay [13], 1.9%. Moreover, the inhibition was 4.11% in assay [14]; 2.29% in [15]; 3% in [16]; 1.75% in [17]; 4.49% in [18]; -1.02% in assay [19]. In addition, the inhibition in [20] was -0.11%.
